A short description of test [1]: Nuclear factor erythroid 2-related factor 2/antioxidant responsive element (Nrf2/ARE) small molecule agonists: qHTS cell viability counter screen in human keratinocytes (AID 1919968; active means well fitted curve in the direction sought with a large enough effect in the repeat runs; an effect the other way counts as inactive or inconclusive; further: nearly all actives have a fitted effect of over 55% in size; further: potency means the concentration at half of the fitted maximal effect). The method in brief:
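KeratinoSens HaCaT cells, 1,500/well, preincubated 5 h, then exposed to compounds in DMSO for 23 h at 37 C/5% CO2. Viability read as CellTiter-Fluor fluorescence after 1 h, in the same wells as the ARE-luciferase read.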

A short description of test [2]: Nuclear factor erythroid 2-related factor 2/antioxidant responsive element (Nrf2/ARE) small molecule agonists: luciferase reporter gene qHTS assay in human keratinocytes (AID 1919969). Further: nearly all actives have a fitted effect of over 35% in size. Further: potency means the concentration at half of the fitted maximal effect. A general note: A reporter such as luciferase makes a cellular process visible.
In test [3] the target is Gonadotropin-releasing hormone receptor (Homo sapiens) (UniProt P30968). As to the kind of experiment: Human gonadotropin-releasing hormone receptor (GnRHR) small molecule agonists, calcium flux assay in GnRHR-HEK293 cells (AID 1920063). Further: nearly all actives have a fitted effect of over 35% in size. Summed up: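 HEK293 cells stably expressing human GnRHR were dye-loaded for 1 h at 37 C. Compound was added in agonist mode and fluorescence (Ex/Em 480/540) recorded kinetically for 3 min. Fifteen concentrations, triplicates.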
Gonadotropin-releasing hormone receptor (Homo sapiens), sequence (P30968 whole entry, looked up): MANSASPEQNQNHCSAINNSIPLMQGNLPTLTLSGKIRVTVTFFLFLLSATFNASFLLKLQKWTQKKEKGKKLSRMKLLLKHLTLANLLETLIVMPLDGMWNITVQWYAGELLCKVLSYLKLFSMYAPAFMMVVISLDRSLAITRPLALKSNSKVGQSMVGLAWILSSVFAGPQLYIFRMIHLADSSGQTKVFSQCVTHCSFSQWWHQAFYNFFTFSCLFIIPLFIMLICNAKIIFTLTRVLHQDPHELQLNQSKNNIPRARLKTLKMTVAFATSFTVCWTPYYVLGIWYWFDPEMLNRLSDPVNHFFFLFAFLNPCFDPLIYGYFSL
A general note: Calcium assays in cells follow changes in intracellular calcium, usually with a dye or a luminescent sensor.

Test [4] addresses KiSS-1 receptor (Homo sapiens) (UniProt Q969F8). As to the kind of experiment: Human kisspeptin (KISS1R) small molecule agonists, calcium flux assay in KISS1R-HEK293 cells (AID 1920064; active means well fitted curve in the direction sought with a large enough effect in the repeat runs; an effect the other way counts as inactive or inconclusive). Summed up:
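HEK293 cells stably expressing human KISS1R were loaded with calcium dye for 1 h at 37 C, then given compound; fluorescence (Ex/Em 480/540) was read kinetically for 3 min. Fifteen concentrations, triplicate.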

A short description of test [5]: G protein-coupled receptor (GPCR) small molecule agonists, calcium flux assay: HEK293 wild type cell line counter screen (AID 1920065). The method in brief: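 Wild-type HEK293 cells plated 18 h, loaded with calcium dye 1 h at 37 C, then compounds added in agonist mode (ATP as positive control). Kinetic fluorescence Ex/Em 480/540 recorded 3 min at 1 sec intervals; 15 concentrations, triplicate.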

Test [6] can be described thus: p53 small molecule agonists, cell-based qHTS assay with human liver microsomes (AID 1963577).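 Further: p53 response element beta-lactamase reporter cells with liver microsomes plus NADPH.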 The method in brief: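 Steps: plate p53RE-bla cells, incubate 5 h at 37 C; add compound in DMSO; add microsomes (0.5 mg/mL final) and NADPH (0.5 mg/mL final); incubate 16 h at 37 C; add LiveBLAzer, 2 h RT; read fluorescence.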
(In general: qHTS replaces the single test concentration by a dilution series.)

The nature of test [7]: p53 small molecule agonists, cell-based qHTS assay with rat liver microsomes (AID 1963578). The method in brief: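 Metabolic activation is supplied by rat liver microsomes with NADPH (each 0.5 mg/mL final). p53RE-bla cells incubate with compound 16 h at 37 C; reporter activity is measured by LiveBLAzer fluorescence.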
Test [8] is described as follows: p53 small molecule agonists, cell-based qHTS assay with human liver microsomes: qHTS cell viability counter screen (AID 1963579). Further: nearly all actives have a fitted effect of over 45% in size. Summed up:
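After the 460/530 nm beta-lactamase read, CellTiter-Glo was added to the same wells and luminescence measured after 30 min at room temperature, giving viability of p53RE-bla cells treated 16 h with compounds plus microsomes and NADPH.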

A short description of test [9]: p53 small molecule agonists, cell-based qHTS assay with rat liver microsomes: qHTS cell viability counter screen (AID 1963580). Further: nearly all actives have a fitted effect of over 45% in size. The method in brief: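 p53RE-bla HCT-116 cells (4,000/well) rested 5 h at 37 C, then given Tox21 compounds in DMSO with rat liver microsomes (0.5 mg/mL final) plus NADPH (0.5 mg/mL final) for 16 h at 37 C. Viability read by CellTiter-Glo luminescence after 30 min at room temperature.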

Test [10] is described as follows: p53 small molecule agonists, cell-based qHTS assay: qHTS cell viability counter screen (AID 1963581). Further: nearly all actives have a fitted effect of over 45% in size. The method in brief:
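p53RE-bla HCT-116 cells, compounds added 5 h after plating and incubated 16 h at 37 C. Cytotoxicity measured in the same wells as intracellular ATP by CellTiter-Glo luminescence after 30 min at room temperature.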

The nature of test [11]: p53 small molecule agonists, cell-based qHTS assay (AID 1963582; active means well fitted activation curve with a large enough effect in the signal ratio in the repeat runs, not every such curve was filed as active; the % refers to the signal ratio). Summed up:
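p53RE-bla reporter cells, compounds added in DMSO after 5 h plating, incubated 16 h at 37 C. Beta-lactamase read via 2 h room-temperature LiveBLAzer B/G FRET substrate, fluorescence intensity.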

Test [12] concerns the target 5-hydroxytryptamine receptor 2A (Homo sapiens) (UniProt P28223). As to the kind of experiment: 5-hydroxytryptamine receptor 2A (HTR2A) small molecule antagonists, cell-based qHTS assay (AID 1963586). Further: nearly all actives have a fitted effect of over 45% in size. Summed up:
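Antagonist-mode intracellular calcium assay: DOI (4 nM) added after 5 min compound pre-incubation at room temperature to dye-loaded HTR2A-CHO cells. Fluorescence followed for 3 min, sampled every second.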

The target is the same in test [13]. As to the kind of experiment: 5-hydroxytryptamine receptor 2A (HTR2A) small molecule agonists, cell-based qHTS assay (AID 1963587). Further: nearly all actives have a fitted effect of over 30% in size. Further: potency means the concentration at half of the fitted maximal effect. Summed up: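 HTR2A-CHO cells, plated 18 h at 37 C/5% CO2, dye-loaded 1 h at 37 C; compounds in DMSO added by pin tool (agonist mode). Intracellular calcium flux read as kinetic fluorescence on FDSS over 2 min at 1 s intervals.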

Test [14] has as its target Muscarinic acetylcholine receptor M1 (Homo sapiens) (UniProt P11229). As to the kind of experiment: Cholinergic receptor muscarinic 1 (CHRM1) small molecule antagonists, cell-based qHTS assay (AID 1963588). Further: nearly all actives have a fitted effect of over 40% in size. Summed up: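 CHRM1-CHO calcium-flux assay, antagonist mode. Cells were seeded 18 h, dye-loaded 1 h at 37 C and given compound for 5 min at RT, then acetylcholine was added at 50nM. FDSS fluorescence was read 3 min; 15 concentrations, three runs.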

The target is the same in test [15]. As to the kind of experiment: Cholinergic receptor muscarinic 1 (CHRM1) small molecule agonists, cell-based qHTS assay (AID 1963589). Further: nearly all actives have a fitted effect of over 35% in size. The method in brief: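 CHO cells stably expressing human CHRM1 were loaded with calcium dye for 1 h at 37 C, then compound was added in agonist mode. Intracellular calcium fluorescence was followed kinetically at 1 s intervals. Fifteen concentrations were tested in three independent runs.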

The nature of test [16]: cAMP Responsive Elements (CRE) small molecule agonists, cell-based qHTS assay (AID 1963590). Summed up: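 CRE-bla HEK 293T cells, 2,000/well in DMEM with 10% dialyzed FBS and 25 mM HEPES, pre-incubated 18 h at 37 C, then exposed to compound 3 h at 37 C. Beta-lactamase reporter read with LiveBLAzer B/G FRET substrate after 2 h at room temperature.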
Test [17] addresses Beta-2 adrenergic receptor (Homo sapiens) (UniProt P07550). Nature of the test: Adrenergic beta2 receptor (ADRB2) small molecule antagonists, cell-based qHTS assay (AID 1963592). Further: series mostly up to about 92 µM; nearly all actives have a fitted effect of over 50% in size. The method in brief: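 Cells (CHO, stable ADRB2 overexpression) incubated 18-20hr at 37C; compounds added from DMSO; agonist mix (1nM isoproterenol, 100uM IBMX, 25uM Ro-20-1724) added; 0.5hr RT; d2-cAMP and anti-cAMP-cryptate added; 1hr RT; 665/615 nm read.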

The target of test [18] is D(2) dopamine receptor (Homo sapiens) (UniProt P14416). Nature of the test: Dopamine D2 receptor (DRD2) small molecule agonists, cell-based qHTS assay (AID 1963594). Further: nearly all actives have a fitted effect of over 35% in size. The method in brief:
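HEK293 cells stably expressing DRD2 were cultured 24 h at 37 C, then given Ro20-1724 (0.1 mM final) and compounds for 10 min at room temperature. NKH477 (200nM) was then added for 30 min. cAMP was read by HTRF.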

The target is the same in test [19]. As to the kind of experiment: Dopamine D2 receptor (DRD2) small molecule antagonists, cell-based qHTS assay (AID 1963595; active means well fitted inhibition curve with a large enough effect in the signal ratio in the repeat runs, with a control signal flat; the % refers to the signal ratio). The method in brief:
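Human DRD2 antagonist qHTS measuring cAMP by HTRF. The cells are exposed to compound for 10 min, then to NKH477 (200 nM) and quinpirole (12 nM) for 30 min at RT, with Ro20-1724 (0.1 mM) present throughout.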

A short description of test [20]: cAMP Responsive Elements (CRE) small molecule antagonists, cell-based qHTS assay (AID 1963591; active means well fitted inhibition curve with a large enough effect in the signal ratio in the repeat runs, not every such curve was filed as active; the % refers to the signal ratio). The method in brief:
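CRE-bla HEK293T cells plated 18 h, then given compound plus NKH477 at 0.25 uM final for 3 h at 37C. Beta-lactamase reporter read with LiveBLAzer B/G FRET substrate after 2 h at room temperature.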

Inconclusive results are not listed. Some compounds were tested as several samples or in several runs, with calls that do not always agree. Activity calls are given as the source filed them. Unless noted, the call rests on the fitted dose curve.

The source of these data is PubChem BioAssay (Tox21).

Beta-2 adrenergic receptor (Homo sapiens), sequence (P07550 whole entry, looked up): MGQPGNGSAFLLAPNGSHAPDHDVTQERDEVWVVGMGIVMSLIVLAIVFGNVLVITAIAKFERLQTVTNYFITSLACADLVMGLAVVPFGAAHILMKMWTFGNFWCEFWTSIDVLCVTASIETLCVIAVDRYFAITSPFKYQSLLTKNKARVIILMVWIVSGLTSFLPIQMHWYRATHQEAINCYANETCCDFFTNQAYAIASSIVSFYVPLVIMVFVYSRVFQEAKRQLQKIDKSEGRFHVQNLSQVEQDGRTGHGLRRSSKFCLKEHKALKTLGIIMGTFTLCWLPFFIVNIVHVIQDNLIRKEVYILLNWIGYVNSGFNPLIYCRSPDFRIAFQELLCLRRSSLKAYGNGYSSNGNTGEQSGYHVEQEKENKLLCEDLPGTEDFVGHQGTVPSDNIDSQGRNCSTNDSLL
5-hydroxytryptamine receptor 2A (Homo sapiens), sequence (P28223 whole entry, looked up): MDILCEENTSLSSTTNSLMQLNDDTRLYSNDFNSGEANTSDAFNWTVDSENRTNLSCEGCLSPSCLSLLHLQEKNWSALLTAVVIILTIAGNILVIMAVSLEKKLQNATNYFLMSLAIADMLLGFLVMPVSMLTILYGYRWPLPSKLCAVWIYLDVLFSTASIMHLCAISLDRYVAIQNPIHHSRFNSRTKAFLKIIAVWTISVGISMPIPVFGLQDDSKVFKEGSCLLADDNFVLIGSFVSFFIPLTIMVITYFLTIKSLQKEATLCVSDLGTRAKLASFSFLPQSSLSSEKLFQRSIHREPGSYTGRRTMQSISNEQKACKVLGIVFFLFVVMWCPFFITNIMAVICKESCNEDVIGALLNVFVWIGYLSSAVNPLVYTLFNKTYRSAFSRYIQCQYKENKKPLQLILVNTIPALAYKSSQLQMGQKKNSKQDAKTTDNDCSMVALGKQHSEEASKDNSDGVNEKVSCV
D(2) dopamine receptor (Homo sapiens), sequence (P14416 whole entry, looked up): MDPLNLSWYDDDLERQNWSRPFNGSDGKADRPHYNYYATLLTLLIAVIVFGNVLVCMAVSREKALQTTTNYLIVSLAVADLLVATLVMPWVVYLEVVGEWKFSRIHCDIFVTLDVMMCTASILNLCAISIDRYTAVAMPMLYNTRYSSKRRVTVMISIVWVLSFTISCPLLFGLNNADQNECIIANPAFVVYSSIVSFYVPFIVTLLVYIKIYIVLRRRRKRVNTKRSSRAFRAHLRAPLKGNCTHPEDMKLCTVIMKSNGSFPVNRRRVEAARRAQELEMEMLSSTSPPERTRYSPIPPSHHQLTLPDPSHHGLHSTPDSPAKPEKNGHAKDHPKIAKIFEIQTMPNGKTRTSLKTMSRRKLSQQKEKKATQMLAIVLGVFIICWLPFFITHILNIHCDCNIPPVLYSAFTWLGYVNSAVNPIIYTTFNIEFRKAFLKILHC
Muscarinic acetylcholine receptor M1 (Homo sapiens), sequence (P11229 whole entry, looked up): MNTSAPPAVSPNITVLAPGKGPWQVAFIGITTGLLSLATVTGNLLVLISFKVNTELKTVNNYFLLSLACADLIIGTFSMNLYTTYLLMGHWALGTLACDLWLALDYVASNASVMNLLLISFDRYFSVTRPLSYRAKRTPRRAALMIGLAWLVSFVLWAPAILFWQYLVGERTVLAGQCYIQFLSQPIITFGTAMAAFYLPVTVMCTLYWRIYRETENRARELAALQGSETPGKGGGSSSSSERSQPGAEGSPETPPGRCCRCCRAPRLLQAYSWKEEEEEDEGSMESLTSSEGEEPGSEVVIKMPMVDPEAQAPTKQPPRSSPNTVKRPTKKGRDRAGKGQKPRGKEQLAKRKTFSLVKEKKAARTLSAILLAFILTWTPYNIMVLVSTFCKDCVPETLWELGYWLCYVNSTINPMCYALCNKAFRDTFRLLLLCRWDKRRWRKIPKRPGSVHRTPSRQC
KiSS-1 receptor (Homo sapiens), sequence (Q969F8 whole entry, looked up): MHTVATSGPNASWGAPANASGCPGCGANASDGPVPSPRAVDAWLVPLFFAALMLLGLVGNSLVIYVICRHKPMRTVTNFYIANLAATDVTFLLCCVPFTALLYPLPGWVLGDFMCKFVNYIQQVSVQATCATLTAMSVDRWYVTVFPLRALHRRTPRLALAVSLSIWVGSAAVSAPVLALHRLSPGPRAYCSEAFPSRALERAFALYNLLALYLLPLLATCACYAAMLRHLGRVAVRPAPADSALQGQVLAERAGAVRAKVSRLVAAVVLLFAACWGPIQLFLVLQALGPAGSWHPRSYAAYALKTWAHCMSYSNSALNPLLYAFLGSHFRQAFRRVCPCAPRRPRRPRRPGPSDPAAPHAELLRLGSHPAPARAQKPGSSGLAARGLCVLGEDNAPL

Consider `CCCc1ccc(N)cc1`, for which the Potency result in [1], in test [2], in test [3], in [4], in test [5] and in test [6] was “inactive” each time. The Potency result in [7], in [8], in test [9], in [10], in test [11] and in test [12] was “inactive” throughout. For the same compound, the Potency entry in [13], in [14], in test [15], in [16], in [17] and in test [18] was “inactive” throughout. The Potency entry in test [19] is “inactive”.

With `ClCCCl`, the Potency result in [1], in test [2], in test [3], in [4], in [5] and in [6] was “inactive” in each case. For the same compound, the Potency entry in test [7], in test [8], in [9], in [10], in [11] and in test [12] was “inactive” each time. Besides, the Potency result in test [13], in [14], in [15], in [16], in [20] and in test [18] was “inactive” each time.

As for `CCCCC(CC)COC(=O)CCCCCCCC(=O)OCC(CC)CCCC` (configuration not stated), the Potency in [1] was 54.5 µM (active) and inactive; in test [2] it was 15.4 µM (active) and inactive; in test [13], 9.77 µM (active) and inactive. Also, the Potency entry in test [3], in test [4], in test [5], in test [6], in test [7] and in test [8] was “inactive” each time. Moreover, the Potency entry in test [9], in test [10], in test [11], in test [12], in test [14] and in test [15] was “inactive” throughout. For the same compound, the Potency entry in test [16], in test [17], in test [18] and in test [19] was “inactive” in each case.

As for `CC/C=C\C#N`, the Potency result in test [1], in test [2], in test [3], in test [4], in test [5] and in [6] was “inactive” each time. Also, the Potency entry in test [7], in [8], in test [9], in test [10], in [11] and in test [12] was “inactive” in each case. For the same compound, the Potency result in test [13], in test [14], in test [15], in test [16], in test [20] and in test [18] was “inactive” throughout. The Potency result in test [19] is “inactive”.

Take `CCC(C)NC(N)=O` (configuration not stated): the Potency result in test [1], in test [2], in [3], in [4], in test [5] and in test [6] was “inactive” each time. The Potency result in test [7], in [8], in [9], in [10], in test [11] and in [12] was “inactive” each time. Further, the Potency entry in test [13], in test [14], in test [15], in test [16], in test [17] and in [18] was “inactive” each time. Further, in test [19], the Potency entry is “inactive”.

In the case of `CC1CCC(C(C)(C)O)CC1` (configuration not stated), the Potency result in test [1], in test [2], in [3], in test [4], in [5] and in [6] was “inactive” in each case. Further, the Potency entry in test [7], in test [8], in test [9], in test [10], in test [11] and in test [12] was “inactive” throughout. The Potency result in [13], in test [14], in [15], in test [16], in test [20] and in [18] was “inactive” in each case. Further, the Potency entry in [19] was “inactive”.

On to `CC(=O)OCC1=C(C(=O)O)N2C(=O)[C@@H](NC(=O)Cc3cccs3)[C@H]2SC1`, for which the Potency entry in test [1], in [2], in test [3], in [4], in [5] and in test [6] was “inactive” in each case. In addition, the Potency result in test [7], in test [8], in test [9], in test [10], in [11] and in [12] was “inactive” each time. For the same compound, the Potency result in [13], in [14], in test [15], in [16], in [20] and in test [18] was “inactive” throughout. Also, the Potency result in test [19] is “inactive”.
